Dicer processing: blocks human Dicer maturation of pre-miR-21. Q9UPY3. cat-ELCCA pre-miR-21 Dicer processing, chemiluminescence; stronger effect = higher value. z-score at 25 µM. 47,000 tested, 6% active. AID 1347074; in the data active means z-score above about 3, passing the limit was not always enough;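 further: plate controls were vehicle for no effect and no enzyme for full effect; higher signal means more uncleaved substrate so more Dicer inhibition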
Target sequence (Q9UPY3 whole entry, looked up): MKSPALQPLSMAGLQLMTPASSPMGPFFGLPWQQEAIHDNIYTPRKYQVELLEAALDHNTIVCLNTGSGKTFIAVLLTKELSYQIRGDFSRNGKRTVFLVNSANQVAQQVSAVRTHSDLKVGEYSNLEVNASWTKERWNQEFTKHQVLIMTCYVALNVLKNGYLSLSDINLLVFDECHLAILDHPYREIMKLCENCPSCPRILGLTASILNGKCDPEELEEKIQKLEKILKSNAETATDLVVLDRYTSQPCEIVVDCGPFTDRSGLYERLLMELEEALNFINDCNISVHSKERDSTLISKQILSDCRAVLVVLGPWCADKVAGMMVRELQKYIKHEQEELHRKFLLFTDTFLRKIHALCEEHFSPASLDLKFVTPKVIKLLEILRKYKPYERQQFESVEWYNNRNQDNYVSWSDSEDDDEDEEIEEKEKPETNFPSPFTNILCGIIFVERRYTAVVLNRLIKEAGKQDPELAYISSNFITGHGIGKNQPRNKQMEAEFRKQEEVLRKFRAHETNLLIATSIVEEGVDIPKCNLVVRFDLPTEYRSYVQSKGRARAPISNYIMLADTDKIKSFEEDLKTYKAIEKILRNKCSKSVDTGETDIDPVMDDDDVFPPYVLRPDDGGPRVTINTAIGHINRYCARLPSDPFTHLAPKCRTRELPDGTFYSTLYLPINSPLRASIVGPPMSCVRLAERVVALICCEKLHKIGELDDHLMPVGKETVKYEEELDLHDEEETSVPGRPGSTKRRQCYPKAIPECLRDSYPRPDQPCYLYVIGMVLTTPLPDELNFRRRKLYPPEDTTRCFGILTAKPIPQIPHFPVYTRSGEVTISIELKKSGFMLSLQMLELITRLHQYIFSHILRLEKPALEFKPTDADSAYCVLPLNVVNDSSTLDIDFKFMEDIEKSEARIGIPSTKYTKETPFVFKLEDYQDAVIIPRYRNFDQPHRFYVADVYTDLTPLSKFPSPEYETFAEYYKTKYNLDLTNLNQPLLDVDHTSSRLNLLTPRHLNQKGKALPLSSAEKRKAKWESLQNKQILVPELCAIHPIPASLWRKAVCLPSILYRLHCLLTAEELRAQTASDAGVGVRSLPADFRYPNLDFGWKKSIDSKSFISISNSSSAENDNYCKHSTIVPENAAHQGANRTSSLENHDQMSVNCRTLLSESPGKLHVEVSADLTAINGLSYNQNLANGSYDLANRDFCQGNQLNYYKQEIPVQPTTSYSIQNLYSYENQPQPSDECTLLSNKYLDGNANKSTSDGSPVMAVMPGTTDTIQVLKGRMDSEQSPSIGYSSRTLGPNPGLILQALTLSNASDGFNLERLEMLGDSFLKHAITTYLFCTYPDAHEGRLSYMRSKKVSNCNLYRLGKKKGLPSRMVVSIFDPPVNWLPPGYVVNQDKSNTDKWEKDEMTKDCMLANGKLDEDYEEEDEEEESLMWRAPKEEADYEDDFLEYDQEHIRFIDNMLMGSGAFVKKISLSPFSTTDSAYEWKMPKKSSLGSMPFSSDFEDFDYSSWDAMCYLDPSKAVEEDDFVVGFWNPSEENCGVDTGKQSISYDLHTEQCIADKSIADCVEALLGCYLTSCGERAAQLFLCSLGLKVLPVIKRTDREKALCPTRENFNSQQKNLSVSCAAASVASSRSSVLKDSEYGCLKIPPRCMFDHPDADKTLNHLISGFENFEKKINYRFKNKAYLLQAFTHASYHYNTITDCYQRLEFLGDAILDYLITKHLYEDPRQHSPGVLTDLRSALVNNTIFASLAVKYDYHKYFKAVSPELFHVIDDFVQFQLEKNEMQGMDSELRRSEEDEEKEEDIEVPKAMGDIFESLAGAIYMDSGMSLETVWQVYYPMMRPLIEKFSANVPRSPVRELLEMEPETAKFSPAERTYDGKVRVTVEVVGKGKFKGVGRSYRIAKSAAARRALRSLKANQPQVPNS
Starred values were filed as active, the others as inactive. This excerpt belongs to a sample that is enriched for hits.

SMILES	Dicer processing
CC(CC(=O)O/N=C(\N)c1ccc(C(F)(F)F)cc1)S(=O)(=O)c1ccc(Cl)cc1 (configuration not stated)	-2
CC1=C(C(=O)Nc2cc(C)ccn2)C(c2cccc(Br)c2)C2=C(CC(C)(C)CC2=O)N1 (configuration not stated)	0.42
Cn1c(=O)c2c(nc(OCC3CCCCO3)n2Cc2ccc(F)cc2)n(C)c1=O (configuration not stated)	-0.59
CSc1scc2c1/C(=N/OC(=O)Nc1ccc(Cl)cc1)CC(C)(C)C2	0.6
Cn1ccnc1SCC(=O)c1ccc(Cl)cc1	0.03
COc1ccc(C2c3c(oc4ccccc4c3=O)C(=O)N2c2ccccn2)cc1OC (configuration not stated)	1.8
CSC1=NC(C)(C)Cc2cc3c(cc21)OCCO3	3.3*
CCOC(=O)c1c(C)n(-c2ccc(OC)cc2)c2ccc(O)cc12	4.7*
Nc1ccc(-c2nc3cc(Cl)ccc3o2)cc1	3.2*
COc1ccc(-c2cc(-c3nc4c5c(ncn4n3)CCC5)[nH]n2)cc1	-0.65
COc1ccc(N=C2C(=O)Nc3ccc(Br)cc32)cc1	-3.6
CC(CC(=O)O)CC(=O)NCc1ccc(Cl)cc1 (configuration not stated)	3.3*
O=C(Nc1ccc(F)cc1)N1CCN(c2ccccc2F)CC1	0.41
CCOC(=O)c1c(C)n(-c2ccccc2)c2ccc(O)cc12	1.5
CCOC(=O)C1=NN(c2ccc(C)cc2)C2C(=O)N(c3ccc(Br)cc3)C(=O)C12 (configuration not stated)	1.2
COc1ccc(OC)c(-c2cc(-c3ccccc3)nc(-c3cccc([N+](=O)[O-])c3)c2)c1	-0.7
CCCCOc1ccc(C2c3c(oc4ccccc4c3=O)C(=O)N2c2ccccn2)cc1OCC (configuration not stated)	4.6*
CC1CCc2c(sc3nnn(CC(=O)NC4CCCCC4)c(=O)c23)C1 (configuration not stated)	-0.09
Cc1nn(-c2ccccc2)c(NC(=O)C(Cl)Cl)c1Br	-0.52
N#Cc1ccc(N=Nc2c(O)c(C(=O)Nc3ccccc3)cc3ccccc23)cc1	-0.01
CCCCN1C(=O)c2cccc3cc([N+](=O)[O-])cc(c23)C1=O	0.76
O=C(c1oc2ccccc2c1-n1cccc1)C1CC1	0.11
N#CC(C#N)Sc1nc2ccccc2[nH]1	2.2
CN(C)CCCN1C(=O)C(=O)/C(=C(\O)c2ccccc2)C12C(=O)N(C)c1ccccc12 (configuration not stated)	1.8
S=c1nc[nH]c2c1nnn2Cc1ccccc1Cl	0.21
SMILES	Dicer processing
O=C(Nc1ccc(-c2nc3ncccc3o2)cc1)c1ccc([N+](=O)[O-])o1	0.38
Cc1ccc2[nH]c(=O)c(-c3noc(-c4ccccc4F)n3)cc2c1	0.84
CN(C)/C=C(\C#N)c1nc(-c2ccc(Cl)cc2)cs1	0.91
Cc1cc(Sc2ccc(C(F)(F)F)cc2[N+](=O)[O-])c(Cl)cc1Cl	-0.53
Cc1ccc(NC(=S)Nc2ccccc2Cl)cc1NS(C)(=O)=O	-2.5
c1csc(-c2nc(-c3cc4ccccc4o3)cs2)c1	0.38
CN(C)/C=N/NC(=O)Cc1csc2nc(-c3ccccc3)nn12	0.23
COc1ccccc1-c1nnc2ccc3ccccc3n12	3*
N/C(=N\OC(=O)c1ccc(Cl)cc1)c1cnccn1	-0.06
COc1ccc(-c2noc(COc3ccc4c(c3)CCCC4)n2)cc1	2.2
CC1(C)Cc2c(c(-c3ccco3)nc3sc4c(N5CCCC5)ncnc4c23)CO1	-0.87
O=C1CC(c2nc3ccccc3[nH]2)CN1c1ccccc1 (configuration not stated)	1.7
COc1ccc(CNCc2ccc(Br)cc2)c(OC)c1	0.88
CCOC(=O)CSc1nc(-c2ccc(F)cc2)cc(C(F)(F)F)c1C#N	3.2*
c1ccc(Cn2c(NCc3ccco3)nc3ccccc32)cc1	3.7*
NC(=O)CSc1nnc2n(Cc3ccccc3)c(=O)c3c(n12)-c1ccccc1CC31CCCCC1	3
O=c1oc(-c2cccc(Cl)c2)nc2ccccc12	0.1
Cc1nc(N2C(=O)c3oc4ccccc4c(=O)c3C2c2ccc(C(C)C)cc2)sc1C (configuration not stated)	0.75
CCC(NS(=O)(=O)c1ccc(F)cc1)C(=O)O (configuration not stated)	1.9
Cc1ccc(CSC2=NCN(Cc3ccccc3)CN2)cc1	-0.36
NS(=O)(=O)c1ccc(Sc2ccc(Cl)cc2)c([N+](=O)[O-])c1	-0.24
N#Cc1nc(COc2ccccc2Cl)oc1NCCN1CCOCC1	-0.01
O=C(Nc1ccc2c(c1)OCCO2)c1cc2ccccc2o1	0.46
Cc1nc2ccccn2c1-c1ccnc(SCC(=O)c2cccc(C(F)(F)F)c2)n1	-2.1
CC1=C(C(=O)OCCc2ccccc2)C(c2cccs2)C2=C(CC(c3cccs3)CC2=O)N1 (configuration not stated)	0.63
SMILES	Dicer processing
Cc1cccc(Nc2nc3nonc3nc2Nc2ccc(F)cc2)c1C	2.4
COc1ccccc1Nc1cc(=O)[nH]c(=O)[nH]1	3.6*
O=C(Nc1ccccc1F)c1cc2n(n1)C(C(F)(F)F)CC(c1ccco1)N2 (configuration not stated)	-0.64
Nc1ncnc2c1ncn2CCN1CCCCC1	-1.7
COc1ccc(/C=C/c2nc3ccccc3n(C)c2=O)cc1OC	2.5
COc1ccccc1C1Nc2nonc2NC2=C1C(=O)CC(C)(C)C2 (configuration not stated)	-1.5
C=CCn1c(SCC(=O)Nc2cc(C)nn2-c2ccccc2)nnc1-c1ccc(Cl)cc1	0.52
CC1=C(C(=O)OCCOC(C)C)C(c2cccs2)C2=C(CC(c3cccs3)CC2=O)N1 (configuration not stated)	4.1*
CCc1c(C(=O)OC)c2cc(NS(C)(=O)=O)ccc2n1S(C)(=O)=O	0.54
CCOC(=O)C1=C(C)NC(C)=C(C(=O)OC)C1c1cccc([N+](=O)[O-])c1 (configuration not stated)	0.15
Cc1cccc(NC(=S)N/N=C\c2cccc3ccccc23)c1C	-0.02
CCOC(=O)C1=C(C)Nc2nnnn2C1c1ccccn1 (configuration not stated)	2.3
CCOC(=O)c1cnc2ccc(OC)cc2c1Cl	-0.1
Cn1cnnc1SCC(=O)N1c2ccccc2CCc2ccccc21	0.92
COc1cc(NC(=O)c2ccc(Cl)cc2)nc(OC)n1	-0.16
CN(NS(=O)(=O)c1ccc(Cl)c(Cl)c1)c1cccc(F)c1C#N	3.6*
COc1ccc2c(c1)CCC1C2=NN(C)C1c1ccc(C(C)C)cc1 (configuration not stated)	1.1
Oc1c(Cl)cc(Cl)c2cccnc12	3.1*
Cn1c(=O)c2c(nc(Br)n2Cc2ccc(Cl)cc2)n(C)c1=O	4.2*
CCOC(=O)C1=C(C)Nc2nc3ccccc3n2C1c1cc(F)cc(F)c1 (configuration not stated)	-0.53
O=C1c2ccccc2NC(c2ccc(Br)cc2)N1c1ccc(F)cc1 (configuration not stated)	-0.57
Cc1ccc(-c2csc(Nc3ccc(S(N)(=O)=O)cc3)n2)cc1	7.1*
NN1CC(=O)N(c2ccccc2F)CC1=O	1.1
COCCOC(=O)c1c(C)oc2ccc(O)cc12	1.3
COC(=O)c1ccc(Cl)cc1N(CCCC#N)S(=O)(=O)c1cccc(C(F)(F)F)c1	-0.42
